# About 83,000 compounds went through this panel and 20% of them were active in at least one assay; those are over-represented in the sample as a whole.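 Cells were grown in 96-well plates and exposed to the test compound at a single concentration for 48 hours; results are reported as percent growth, with values below 10 considered active.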 Values without a mark were called inactive. Calls of active or inactive are those of the source.
# Experiments:
# Experiment in all cases: NCI-60 one-dose screen, 48 h (100 = growth as untreated, 0 = no growth, -100 = all killed)
# Conditions in all cases: 10 µM unless noted
# NCI-H23 lung = system: NCI-H23 lung
# NCI-H226 lung = system: NCI-H226 lung
# NCI-H322M lung = system: NCI-H322M lung
# HOP-62 NSCLC = system: HOP-62 NSCLC
# NCI-H460 lung = system: NCI-H460 lung
# NCI-H522 lung = system: NCI-H522 lung
# A549/ATCC NSCLC = system: A549/ATCC NSCLC
# 786-0 renal = system: 786-0 renal
# COLO 205 colon = system: COLO 205 colon
# DU-145 prostate = system: DU-145 prostate
# K-562 leukemia = system: K-562 leukemia
# MALME-3M melanoma = system: MALME-3M melanoma
# MDA-MB-231 breast = system: MDA-MB-231 breast
# RXF 393 renal = system: RXF 393 renal
# SF-268 CNS = system: SF-268 CNS
# SF-295 CNS = system: SF-295 CNS
# UACC-257 melanoma = system: UACC-257 melanoma
# M14 melanoma = system: M14 melanoma
# HCT-15 colon = system: HCT-15 colon
# SF-539 CNS = system: SF-539 CNS
Structure (SMILES),growth (NCI-H23 lung),growth (NCI-H226 lung),growth (NCI-H322M lung),growth (HOP-62 NSCLC),growth (NCI-H460 lung),growth (NCI-H522 lung),growth (A549/ATCC NSCLC),growth (786-0 renal),growth (COLO 205 colon),growth (DU-145 prostate),growth (K-562 leukemia),growth (MALME-3M melanoma),growth (MDA-MB-231 breast),growth (RXF 393 renal),growth (SF-268 CNS),growth (SF-295 CNS),growth (UACC-257 melanoma),growth (M14 melanoma),growth (HCT-15 colon),growth (SF-539 CNS)
O=C(/C=C/c1cc2ccccc2[nH]c1=O)c1ccc(Cl)cc1,25.7%,40.7%,62.4%,44.4%,12%,-57.5% (active),42.1%,43%,49.4%,12.4%,17.1%,46.4%,32.2%,12.9%,30.7%,42.7%,45.3%,44.7%,41.6%,
COC(=O)[C@]12CC[C@@H](C)[C@H](C)[C@@H]1C1=CC[C@@H]3[C@@]4(C)C[C@@H](OC(=O)c5ccco5)[C@H](O)[C@@](C)(CO)[C@@H]4[C@H](O)C[C@@]3(C)[C@]1(C)CC2,-84.1% (active),-53.4% (active),-93.8% (active),-88.3% (active),-84.7% (active),-83.3% (active),-92.7% (active),-77.8% (active),-93.3% (active),-100% (active),-100% (active),-73.4% (active),-65.7% (active),-79% (active),-79.6% (active),-98.3% (active),,-59.5% (active),-95.7% (active),-90.1% (active)
O=C(CSc1nnc(Nc2ccccc2)s1)NCCc1ccc(F)cc1,131%,85.1%,115%,103%,105%,91.5%,124%,95.6%,115%,105%,107%,97.4%,91.5%,113%,109%,102%,,103%,120%,96.4%
CSc1nc2c(c(=O)[nH]1)C(c1ccc(Cl)cc1)C1=C(N2)/C(=C/c2ccc(Cl)cc2)CNC1 (stereo not given),69%,78.9%,64.1%,-2.54% (active),37.3%,79.3%,32.2%,88.4%,29.2%,39.3%,8.37% (active),91.9%,40.4%,52.3%,10.1%,69.3%,81.9%,64.1%,,
N#Cc1cnc2cc(OC[C@H](O)CO)c(NC(=O)CC3CSSC3)cc2c1Nc1ccc(OCc2cccc(F)c2)c(Cl)c1,-73.4% (active),-62.3% (active),-85.4% (active),-60.8% (active),-70.7% (active),-68.3% (active),-69.3% (active),-63.2% (active),-79.4% (active),-93.5% (active),-100% (active),-67% (active),-54.9% (active),-86.1% (active),-56.3% (active),-82.1% (active),,-66.8% (active),27.3%,-85.8% (active)
CC(=O)Oc1ccc(C2OC(c3ccc4ccccc4c3OC(C)=O)=NN2C(C)=O)c(OC(C)=O)c1 (stereo not given),28.8%,15.7%,24.4%,14.7%,6.03% (active),4.49% (active),6.76% (active),5.71% (active),15.9%,22.7%,4.1% (active),8.98% (active),39.9%,1.4% (active),13.7%,,-28.2% (active),3.34% (active),,13.9%
CC(c1cc(Cl)ccc1O)c1cc(Cl)ccc1O,17.9%,82.5%,80%,84.3%,15.7%,-39.3% (active),29.3%,90%,41.2%,50.7%,28.7%,16.5%,43.8%,49.6%,35%,45.9%,33%,22.7%,29.7%,
Cn1c(=O)c2c(nc(Br)n2CCC(=O)Nc2ccc(F)cc2)n(C)c1=O,101%,101%,106%,92.4%,109%,87.9%,85.2%,100%,112%,118%,97.5%,105%,102%,118%,111%,104%,,96.3%,108%,98.7%
